# High-throughput results as filed in PubChem BioAssay.
# Compounds with a hit are over-represented: about 4% of the library has one in this group of screens.
# Bst PK mod – alters activity of Bacillus stearothermophilus pyruvate kinase. hit rate 1.2% among 51,000. Potency, µM. AID 361. purified pyruvate kinase, luminescence ATP production; ribose 5-phosphate activator present at AC10; in the data active = potency below about 11 µM; inconclusive = mostly about 12 µM to 25 µM;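 the screen sought inhibitors and activators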;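 also: scaled between full activation by ribose 5 phosphate and full inhibition by luteolin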
# TSHR ag – activates the human thyroid stimulating hormone receptor. HEK293-CNG-TSHR cells (CNG channel as cAMP sensor), membrane potential dye, cAMP. P16473. AID 926. Potency, µM (highest dose often 57.1 µM), for the others: at the top dose activation, most hits filed as activators. hit rate 0.48% among 73,000; active = well fitted activation curve with a large enough effect in the main read-out, with a control signal flat, not every such curve was filed as active; inconclusive = small, poorly fitted or top-dose-only effect, or a change in a side signal; inactive = no such curve, though single readings can be large or run the other way; % of control where 0% means no effect;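 also: the control signal comes from parental cells without the receptor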
#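 cAMP rise detected as CNG-channel membrane depolarization by fluorescent dye (emission 590 nm), 30 min after compound, following 60 min dye loading containing 100 uM RO 20-1724 at room temperature. Cells: TSHR/CNG HEK 293, with parental CNG HEK 293 as control.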
# Caspase-7 inhib – caspase-7 (human) inhibition, allosteric or competitive | P55210 | AID 889 | recombinant caspase-7, Ac-DEVD-AFC fluorescence rate | hit rate 0.02% among 75,000 | Potency, µM (highest dose often 57.5 µM), without a hit: at the highest dose activity change, negative = inhibition, hits mostly inhibitors; active = well fitted inhibition curve with a large enough effect in the main read-out, with a control signal flat, not every such curve was filed as active; inconclusive = small, poorly fitted or top-dose-only effect, or a change in a side signal; also: % of control where 0% means no effect
# Target sequence (P55210 24-198 limits assumed): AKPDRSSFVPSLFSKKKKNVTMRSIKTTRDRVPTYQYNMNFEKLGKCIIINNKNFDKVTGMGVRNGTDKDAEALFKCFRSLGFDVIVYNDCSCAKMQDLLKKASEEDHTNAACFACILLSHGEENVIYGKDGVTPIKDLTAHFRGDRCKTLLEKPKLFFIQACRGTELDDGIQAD
# Target sequence (P55210 207-303 limits assumed): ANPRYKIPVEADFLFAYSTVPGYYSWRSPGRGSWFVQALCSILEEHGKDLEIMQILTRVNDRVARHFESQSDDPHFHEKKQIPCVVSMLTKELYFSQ
# Casp1 inh – allosteric or competitive inhibitors of human caspase-1; hit rate 0.03% among 75,000; Potency, µM (top dose mostly 57.5 µM), inactives show top-dose activity change, negative = inhibition, hits mostly inhibitors; P29466; Caspase-1 enzyme, Ac-WEHD-AFC fluorogenic rate;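 also: plate controls were vehicle for no effect and no substrate for full effect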
# GBA mod – modulators of human glucocerebrosidase; purified enzyme, resorufin glucoside fluorescence (screen aimed at inhibitors), 20 min; Potency, µM; hit rate 1.1% among 48,000; in the data active = potency below about 15 µM; inconclusive = mostly about 16 µM to 33 µM;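 also: the screen sought inhibitors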
#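 Compounds titrated against 0.2 nM normal enzyme, 30 uM resorufin beta-D-glucopyranoside substrate, citrate/phosphate buffer with taurocholate and tween-20, pH 5.9. Reaction ran 20 min at room temperature; fluorescence (Ex 548/Em 600) gave AC50.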
# HEK293 cAMP cs – counter-screen for TSHR agonists: cAMP increase in parental HEK293; AID 938; parental HEK293 CNG cAMP sensor, membrane potential fluorescence; hit rate 2.5% among 73,000; Potency, µM (titrated, usually from 57.1 µM), without a hit: top-dose activation, hits mostly activators; also: % of control where 0% means no effect; nearly all actives have a fitted effect of over 55% in size
#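 Counterscreen for endogenous-receptor signalling: CNG-channel HEK 293 cells report cAMP rise by membrane depolarization. After 60 min dye equilibration with 100 uM RO 20-1724, compounds incubated 30 min before bottom-read fluorescence at 590 nm.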
# Starred values were filed as active, the others as inactive; i = inactive; ? = inconclusive; nt = no result shown; [ ] = dose if it differs, or a comment. Unless noted, calls follow the shape of the dose curve; as a rule, active = well fitted curve in the direction sought with a large enough effect; inconclusive = small, poorly fitted or top-dose-only effect, or another doubt; inactive = no such curve, though single readings can be large; an effect the other way counts as inactive or inconclusive. Potency is read from the fitted curve at half-maximal effect.
SMILES,Bst PK mod,TSHR ag,Caspase-7 inhib,Casp1 inh,GBA mod,HEK293 cAMP cs
O=C(Nc1cccnc1)c1cc(-c2cccs2)on1,>57,-3%,2%,-1%,>77,-1%
COc1cc(NCCC(=O)O)c2ncccc2c1,nt,-4%[11.4 µM],-1%[11.5 µM],3%[11.5 µM],nt,2%[11.4 µM]
CCCC/C=C/C(NC(=O)Oc1cccc(C(F)(F)F)c1)c1ccccc1 (stereo unspecified),nt,?,-4%,1%,nt,25µM*
COc1ccc2[nH]c3nc(SC(C)C)nnc3c2c1,4.5*,7%,-2%,-1%,>77,9%
CC1CCCC(C)N1C(=O)c1cc(-c2cccs2)on1 (stereo unspecified),>57,20µM*,-5%,-3%,>77,16%
Cc1ccccc1NC(=O)CSC(N)=O,>57,-26%,-1%,-1%,>77,-9%
O=C(C1CCC(CNS(=O)(=O)c2cccc3cccnc23)CC1)N1CCCC1 (stereo unspecified),nt,?,-2%,0%,nt,25µM*
Nc1nnnn1/N=C/c1ccccc1OCc1ccc(Cl)cc1Cl,>57,?,-9%,-3%,>77,32µM*
O=C(c1ccc(Cc2nc3ccccc3[nH]2)cc1)N1CCOCC1,nt,0%,-2%,-1%,nt,30%
COc1ccc(-c2cc(C(=O)N/N=C\c3cc(OC)c(OC)c(OC)c3)[nH]n2)cc1,nt,0%,-2%,-4%,nt,-13%
CO[C@H]1COC(=O)CCC[C@@H](C)[C@H](OC)COC(=O)[C@H]2CCCN2C(=O)C/C=C\[C@@H]1C,nt,-9%[11.4 µM],0%[11.5 µM],1%[11.5 µM],nt,4%[11.4 µM]
C[C@H](Oc1ccc(Oc2cnc3ccc(Cl)cc3n2)cc1)C(=O)O,nt,1%[11.4 µM],0%[11.5 µM],3%[11.5 µM],nt,3%[11.4 µM]
NC(=O)c1ccc(-c2ncc(-c3ccccc3)o2)cc1,4*,6%[11.4 µM],-1%,3%,>77,7%
CCN(Cc1ccccc1)Cc1c(F)cccc1F,nt,17%,0%,-1%,nt,23%
COC(=O)c1ccc(OC)c(CSc2nnc(COc3ccc(OC)cc3)o2)c1,>57,?,-2%,0%,>77,13µM*
CC1CCC(C(C)C)C(OC(=O)CSc2n[nH]c(=O)[nH]c2=O)C1 (stereo unspecified),i,20µM*,0%,0%,nt,18%
COC(=O)c1cn(NC(=O)C2CCCCC2)c(=O)c2ccccc12,>57,?,-1%,1%,>77,13µM*
CCCCOCCOCCSC#N,nt,-4%,0%,1%,nt,4%
C=C(C)CSc1nnc(-c2cccc(S(=O)(=O)N(C)C)c2)n1-c1cc(OC)ccc1OC,>57,?,0%,-3%,nt,13µM*
COc1ccc2oc(=N)c(C(=O)Nc3ccccc3)cc2c1,8.2*,15%,-26%,?,>77,20%
COCCOc1ccc(C(F)(F)F)cc1Nc1nc2ccccc2o1,>57,13µM*,-3%,-1%,i,-13%
O=c1c(-c2ccc(F)cc2)nc2cnc(N3CCOCC3)nc2n1Cc1ccc(F)cc1,nt,-1%,?,nt,nt,15%
COc1ccccc1C(=O)NCCn1cc(SCC(=O)Nc2nnc(C)s2)c2ccccc21,>57,8%,-2%,-3%,6.2*,11%
CC(C)N(CCNC(=O)c1ccc(Cc2nc3ccccc3[nH]2)cc1)C(C)C,nt,-4%,1%,-2%,nt,-13%
Clc1ccc(-n2nnnc2Sc2ncnc3sccc23)cc1,>57,10%[11.4 µM],0%,2%,>77,28%
SMILES,Bst PK mod,TSHR ag,Caspase-7 inhib,Casp1 inh,GBA mod,HEK293 cAMP cs
Cc1csc2nc(CSc3nncn3-c3ccccc3)c(Br)n12,nt,nt,-1%,-1%,>77,0%
COc1cccc(-c2ccc(-c3noc(-c4ccccc4F)n3)c(OC)n2)c1,>57,23%,-4%,0%,10*,16%
Clc1ccc(CSc2ncnc3c2ncn3[C@@H]2CCCCO2)cc1,nt,?,-3%[11.5 µM],4%[11.5 µM],nt,?
Cc1cccc2cc(C#N)c(N3CCN(C)CC3)nc12,>57,?,-9%,-11%,nt,16µM*
Cc1c(C(=O)N2CCN(c3ccccn3)CC2)oc2ccccc12,nt,25%,-3%,-4%,i,19%
O=C(C1CCCN(S(=O)(=O)c2ccccc2)C1)N1CCN(c2ncccn2)CC1 (stereo unspecified),>57,-2%,1%,-1%,>77,8%
